The record followed here is the supplement of paper PMC7695840.

In experiment [1] the test system is Staphylococcus aureus MW2 delta-mecA (mecA-). Briefly: normalized GFP fluorescence (growth of mecA- strain) (fraction of control range); higher = more growth of mecA- strain. The note with it: compound concentration: 150 uM; cefoxitin: subinhibitory; fluorescent label: GFP. In short, it runs like this:
(§1)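 Fluorescence from DsRed (540/590) and GFP (485/520) was recorded after 20 h of static growth at 37 °C and 90% humidity. The wells held a 1:1 mix of pre-induced S. aureus MW2 cells, gene-bearing with DsRed and gene-deleted with GFP, in LB with a daily-set subinhibitory antibiotic dose, dispensed at 5 µL/well onto 150 μM compound (1.5% DMSO) in 1536-well plates, single replicate. Each channel was scaled per plate between single-strain control medians, excluding plates with high untreated ratios and rows with DsRed/GFP >10.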

Experiment [2] deals with Staphylococcus aureus MW2 (mecA+). Briefly: normalized DsRed fluorescence (growth of mecA+ strain) (fraction of control range); higher = more growth of mecA+ strain. The note with it: compound concentration: 150 uM; cefoxitin: subinhibitory; fluorescent label: DsRed. In short, it runs like this:
as §1

Turning to `OC(CCN1CCCCC1)(c1ccccc1)C1CCCCC1` (centres undefined), the “normalized GFP fluorescence” value in experiment [1] was 0.277. Further, in experiment [2], the “normalized DsRed fluorescence” value was 0.789.
For `CC(C)CN(C[C@@H](O)[C@H](Cc1ccccc1)NC(=O)O[C@H]1CCOC1)S(=O)(=O)c1ccc(N)cc1` [Amprenavir (Agenerase)], the “normalized GFP fluorescence” value in experiment [1] amounted to 0.174. In addition, the “normalized DsRed fluorescence” value in experiment [2] was 0.506.
As to `COc1cc(C2Oc3ccc(C4Oc5cc(O)cc(O)c5C(=O)C4O)cc3OC2CO)ccc1O` (centres undefined) [Silymarin (Silybin B)], the “normalized GFP fluorescence” value in experiment [1] was 0.34. Besides, the “normalized DsRed fluorescence” value in experiment [2] is 0.987.
For `C[C@H]1[C@H](NC(=O)/C(=N\OC(C)(C)C(=O)O)c2csc(N)n2)C(=O)N1S(=O)(=O)O` [Aztreonam (Azactam, Cayston)], in that order: 0.136 and 1.17.
Turning to `C[C@]12CC[C@@H]3c4ccc(O)cc4C[C@@H](CCCCCCCCC[S+]([O-])CCCC(F)(F)C(F)(F)F)[C@H]3[C@@H]1CC[C@@H]2O` (some centres undefined), the “normalized GFP fluorescence” value in experiment [1] was 0.185. Moreover, in experiment [2], the “normalized DsRed fluorescence” value came out at 0.667.
Take `NNc1nncc2ccccc12`: in experiment [1], the “normalized GFP fluorescence” value was 0.383. In addition, the “normalized DsRed fluorescence” value in experiment [2] is 0.694.
In the case of `Clc1ccc2c(c1)C(N1CCNCC1)=Nc1ccccc1O2`, in experiment [1], the “normalized GFP fluorescence” value was 0.114. Besides, in experiment [2], the “normalized DsRed fluorescence” value was found to be 1.74.
With `O=c1ccn([C@@H]2O[C@H](CO)[C@@H](O)[C@H]2O)c(=O)[nH]1` [Uridine], in experiment [1], the “normalized GFP fluorescence” value came to 0.265. Further, the “normalized DsRed fluorescence” value in experiment [2] came out at 0.849.
On to `CCCSc1ccc2[nH]c(NC(=O)OC)nc2c1`, for which the “normalized GFP fluorescence” value in experiment [1] turned out to be 0.251. For the same molecule, the “normalized DsRed fluorescence” value in experiment [2] came to 0.742.
On to `O=C1CN(/N=C/c2ccc(-c3ccc([N+](=O)[O-])cc3)o2)C(=O)N1`, for which the “normalized GFP fluorescence” value in experiment [1] stood at 0.519. For the same molecule, the “normalized DsRed fluorescence” value in experiment [2] is 0.706.
Regarding `O=C(C1CCCCC1)N1CC(=O)N2CCc3ccccc3C2C1` (centres undefined), the “normalized GFP fluorescence” value in experiment [1] worked out at 0.421. For the same molecule, the “normalized DsRed fluorescence” value in experiment [2] stood at 0.542.
As for `CN(C)CC/C=C1/c2ccccc2Sc2ccc(Cl)cc21`, the “normalized GFP fluorescence” value in experiment [1] turned out to be 0.0199. Also, in experiment [2], the “normalized DsRed fluorescence” value worked out at 1.12.
On to `O=C(O)C(=O)O.[NH-][C@@H]1CCCC[C@H]1[NH-].[Pt+2]`, for which the “normalized GFP fluorescence” value in experiment [1] stood at 0.253. Also, in experiment [2], the “normalized DsRed fluorescence” value stood at 1.17.
The like results for `CCCCCCCCCCCCCCCCCCCCCCO` were, in that order, 0.3 and 0.765.
On to `OCCN(CCO)c1nc(N2CCCCC2)c2nc(N(CCO)CCO)nc(N3CCCCC3)c2n1`, for which, in experiment [1], the “normalized GFP fluorescence” value came to 0.523. The “normalized DsRed fluorescence” value in experiment [2] stood at 0.744.
`CCN(C(=O)c1c(O)c2c(Cl)cccc2n(C)c1=O)c1ccccc1`: the “normalized GFP fluorescence” value in experiment [1] came out at 0.0925. The “normalized DsRed fluorescence” value in experiment [2] came to 0.805.
In the case of `C[C@@H]1CCN(C(=O)CC#N)C[C@@H]1N(C)c1ncnc2[nH]ccc12`, the “normalized GFP fluorescence” value in experiment [1] turned out to be 0.325. Also, the “normalized DsRed fluorescence” value in experiment [2] amounted to 0.9.
For `CC12CC3CC(C)(C1)CC(N)(C3)C2`, in that order: 0.384 and 0.672.
With `CN(C)CCN(Cc1ccccc1)c1ccccn1`, the “normalized GFP fluorescence” value in experiment [1] came to 0.488. Besides, the “normalized DsRed fluorescence” value in experiment [2] was found to be 0.468.
For `CCCCC1=NC2(CCCC2)C(=O)N1Cc1ccc(-c2ccccc2-c2nnn[nH]2)cc1`, in that order: 0.0654 and 0.337.
With `CC[C@@H](CO)NCCN[C@@H](CC)CO`, in experiment [1], the “normalized GFP fluorescence” value was 0.377. Besides, the “normalized DsRed fluorescence” value in experiment [2] was 0.991.
Regarding `O=c1[nH]c(=O)n([C@H]2C[C@H](O)[C@@H](CO)O2)cc1I`, the “normalized GFP fluorescence” value in experiment [1] is 0.363. In addition, the “normalized DsRed fluorescence” value in experiment [2] stood at 0.546.
